# HT1080NT lethal = kills 2HG-producing HT-1080-NT fibrosarcoma cells | HT-1080-NT fibrosarcoma viability, CellTiter-Glo ATP luminescence, 48 h | Potency, µM (highest dose often 46.1 µM), for the others: top-dose activity, negative = less viability, most hits filed as cytotoxic | hit rate 1.6% among 360,000;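 note: NT is the 2HG producing partner of a matched IDH1 knockdown line; potency is the fitted concentration of half-maximal effect; 0% = DMSO-treated cells and -100% = media-only wells without cells; nearly all actives have a fitted effect of over 55% in size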
#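 Compounds were tested in concentration-response format on HT-1080-NT cells for 48 hours at 37 degrees C. Cell viability came from CellTiter-Glo luminescence; curves were classified by r2, response magnitude and activity.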
# DT40 TDP1 CPT = growth inhibition of DT40 Tdp1-/-;hTDP1 cells with camptothecin (screen for TDP1 inhibitors) | hit rate 12% among 420,000 | Potency, µM (highest dose often 46.2 µM), without a hit: top-dose activity change, negative = growth inhibition, most hits filed as inhibitors | chicken DT40 Tdp1-/-;hTDP1 cells + 20 nM CPT, ATP luminescence, 48 h; note: potency is the fitted concentration of half-maximal effect; nearly all actives have a fitted effect of over 55% in size
#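 Chicken DT40 Tdp1-/- cells stably complemented with human TDP1 were seeded at 400 cells/well in medium containing 20 nM camptothecin, exposed to pin-transferred compounds, and grown at 37 °C for at least 48 hr. Viability was read as ATP luminescence.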
# HT1080 IDH1KD tx = kills HT-1080 cells with IDH1 knockdown | Potency, µM (series often up to 46.1 µM), inactives show at the top dose activity, negative = toxicity, actives largely listed as cytotoxic | hit rate 2% among 360,000 | HT-1080 IDH1 knockdown viability, ATP luminescence, 48 h;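 note: potency is the fitted concentration of half-maximal effect; 0% = DMSO wells and -100% = cell-free medium wells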
#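 Assay cells: HT-1080 with IDH1 knockdown, 750 per well, RPMI/5% FBS. Exposure: 48 h at 37 °C following 2 h pre-incubation. Read: CellTiter-Glo luminescence; fitted concentration-response, curve class assigned.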
# TDP1 cell noCPT = qHTS for Inhibitors of human tyrosyl-DNA phosphodiesterase 1 (TDP1): qHTS in cells in absence of CPT. DT40 Tdp1-/- hTDP1 cells, no CPT, ATP luminescence, 48 h. Potency, µM (highest dose often 46.2 µM), for the others: at the highest dose activity change, negative = growth inhibition, usual class: inhibitors. hit rate 15% among 420,000; note: potency is the fitted concentration of half-maximal effect; nearly all actives have a fitted effect of over 55% in size
#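 A cellular qHTS used chicken DT40 cells lacking endogenous Tdp1 but carrying stably transfected human TDP1. Compounds were applied without camptothecin, and cell growth kinetics were judged by ATP-dependent luminescence after ≥48 hr.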
# IL-1B inflam inh = inhibitors of inflammasome signaling (IL-1 beta secretion); THP-1 LPS/ATP IL-1B secretion, AlphaLISA, 16 h; active compounds read low; activity change, % at 57.5 µM; hit rate 4.7% among 360,000; AID 743279; in the data active = activity change below about -50%; inconclusive = mostly about -30% to -49%
#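 Secreted IL-1B measured by AlphaLISA bead assay after 16 h compound exposure of THP-1 cells; compounds (final up to 57.5 uM) added 1 h before LPS (250 ng/mL) and ATP (1.25 mM) stimulation; lower signal means less secretion.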
# The depositor's hits bear a star; i = inactive; ? = inconclusive; . = not tested or not shown; [ ] = remark or other dose. Shown are actives, neighbours in structure and some others; about 19% of the full set was active somewhere. Unless noted, calls come from the whole dose curve; as a rule, active = well fitted curve in the direction sought with a large enough effect; inconclusive = small, poorly fitted or top-dose-only effect, or another doubt; inactive = no such curve, though single readings can be large; an effect the other way counts as inactive or inconclusive. Unless noted, % is set by controls: 0 for no effect and ±100 for the full control effect.
SMILES,HT1080NT lethal,DT40 TDP1 CPT,HT1080 IDH1KD tx,TDP1 cell noCPT,IL-1B inflam inh
Cc1ccccc1N1CCN(C2CCCN(C(=O)CCc3c(C)noc3C)C2)CC1 (stereo unspecified),-3%,?,1%,23µM*,-3
O=C(NNC(=O)c1csc(-c2cnccc2C(F)(F)F)n1)c1ccc(C(F)(F)F)cc1,-19%,?,-21%,16µM*,99
CCN1CCc2c(sc(-n3cccc3)c2C(C)NC(=O)Nc2ccc(Br)cc2)C1 (stereo unspecified),.,16µM*,.,13µM*,.
Cc1cccc(NC(=O)CCc2c(C)nn(-c3ccc(N4CCCCC4)nn3)c2C)c1,12%,?,-7%,?,-14
Cc1ccc2c(c1)NC(=O)C(CC(=O)NCCCN1CCN(c3cc(C)ccc3C)CC1)O2 (stereo unspecified),-17%,8.2µM*,-11%,7.3µM*,-30
COc1cc(/C=N/NC(=O)CN2CCCCC2)ccc1OCc1ccc(Br)cc1,?,?,?,?,-17
CCS(=O)(=O)NC(C)C(c1cccs1)N1CCN(c2ccc(F)cc2)CC1 (stereo unspecified),-7%,?,-4%,21µM*,16
CN1CCCC2(CCN(C(=O)c3cccc(F)c3)CC2)C1,.,6%,.,4%,.
Cc1ccc2sc(N(CCCN(C)C)C(=O)c3ccc(S(=O)(=O)N(C)Cc4ccccc4)cc3)nc2c1C,-19%,?,?,?,-93*
COc1ccccc1N1CCN(S(=O)(=O)CCNC(=O)Cc2ccc(F)cc2)CC1,-27%,21µM*,?,?,-4
CCC(=O)Nc1ccc2c(c1)OC[C@@H](C)N(Cc1cccc(F)c1)C[C@@H](C)[C@@H](OC)CN(C)C2=O,5%,?,9%,23µM*,4
CCCCOc1ccc(NC2=NC3(CCCC3)N=C(N)N2)cc1,?,16µM*,?,16µM*,-28
NC(=O)c1ccc(Oc2ccc(C(N)=O)cc2)cc1,-6%,5%,-4%,-37%,0
COc1ccc(Cn2c(=O)c3ccccc3n3c(-c4cccc(OC)c4OC)nnc23)cc1,.,?,.,16µM*,.
CCCc1c(C(=O)Nc2cc(C)on2)cnn1-c1ccccc1,18%,0%,5%,-16%,7
COc1ccc2nc(C)cc(SCC(=O)NNC(=O)COc3ccc(C)cc3)c2c1,16%,-1%,13%,7%,0
CCOC(=O)CSc1nc2ccc(NC(=O)COc3ccccc3)cc2s1,.,?,.,-19%,.
Cc1ccc(N2C(=O)C(Cl)=C(N3CCCCCC3)C2=O)c(C)c1,0%,?,-10%,15µM*,?
Cc1cccc(N=C2NN=C(c3c(C)[nH]c4ccccc34)CS2)c1,?,?,18µM*,?,?
COCC(=O)Nc1nc(-c2ccc(C)cc2)c(C)s1,-2%,-29%,-9%,?,-5
C=CCn1c(=N)n(CC(=O)c2ccc(Br)s2)c2ccccc21,-30%,?,-23%,18µM*,-74*
O=C(COc1ccccc1-c1ccccc1)N/N=C/c1cccnc1,?,15µM*,?,13µM*,75
COc1ccc(N2CC(C(=O)Nc3nc4ccc(OC)cc4s3)CC2=O)cc1 (stereo unspecified),-20%,-3%,-16%,?,-5
COc1ccc(NC(=O)/C(C#N)=C\c2ccc(N3CCOCC3)o2)cc1,-17%,?,-2%,21µM*,-20
C[C@]12c3[nH]c4cc(-c5ccco5)ccc4c3CCN1C(=O)[C@@H](CC(=O)NCc1cccc(C(F)(F)F)c1)C[C@@H]2C(=O)N1CCOCC1,-7%,?,-24%,?,-53*
SMILES,HT1080NT lethal,DT40 TDP1 CPT,HT1080 IDH1KD tx,TDP1 cell noCPT,IL-1B inflam inh
Cc1ccc(S(=O)(=O)Nc2ccc(-c3nc4ccc(C)cc4s3)cc2)cc1,0%,?,-21%,?,0
Cc1ccc(-c2c(C(=O)c3ccc(Br)cc3)[nH]c(N)c2C(=O)NCc2ccc(Cl)cc2)cc1,24%,3%,15%,-16%,0
O=C(NC1CC2CCCC(C1)N2Cc1ccccc1)c1ccc([N+](=O)[O-])cc1 (stereo unspecified),-11%,-27%,1%,-1%,-23
O=C(NCc1ccco1)C1CCCN(c2ncnc3c2nc2n3CCCCC2)C1 (stereo unspecified),10%,?,6%,13µM*,11
O=C(NC1CC1)c1cccc(NC(=O)C2CC2)c1,-1%,-3%,7%,-11%,-4
COc1cccc2nccc(/C=C/c3ccc(N(C)C)cc3)c12,.,32µM*,.,13µM*,.
CCOc1ccc2[nH]c3c(N4CCC5(CC4)OCCO5)ncnc3c2c1,?,23µM*,23µM*,23µM*,?
Cc1cccc(OCC(=O)Nc2c(C(=O)Nc3ccc(F)cc3)oc3ccccc23)c1,.,-10%,.,-30%,.
CCCCCCCCCCC(CO)CCCCCCCC (stereo unspecified),.,-25%,.,-15%,.
O=C(NCCN1CCOCC1)c1ccc(Cl)c(Cl)c1,17%,24%,28%,4%,6
CN(Cc1cccc(Cl)c1Cl)CC(O)COc1ccccc1 (stereo unspecified),0%,?,0%,?,-13
Cc1ccccc1OCCC(=O)N(CC(C)C)c1c(N)n(Cc2ccccc2)c(=O)[nH]c1=O,1%,-12%,4%,-30%,0
CC(C)Cn1c(C(C)NC(=O)Cc2ccccc2)nc2ccccc21 (stereo unspecified),-5%,12µM*,-4%,6.5µM*,-1
CC1(C(=O)Nc2cccc(C#N)c2)CCN1C(=O)Cc1ccc(-c2ccccc2)cc1 (stereo unspecified),?,4.1µM*,?,2.6µM*,0
CCOc1ccc(NC(=O)CSc2nc3c(c(=O)n2C)SC(C)C3)cc1 (stereo unspecified),14%,16µM*,-1%,?,18

# Compound activity as filed in PubChem BioAssay.
